The values that follow come from PubChem BioAssay (EPA / NIEHS).

Structures are written as SMILES. Where “and” joins values, the source holds several entries; their conditions need not be identical. Equal entries are not always repeated. Some structures have more than one record in an assay (separate samples or runs), and their calls can disagree. Calls of active or inactive are those of the source. How the source made its calls: active means hit-call score of the fitted dose curve at least 0.9, where 1 is the maximum; inactive means score below 0.9.

Read-out in experiment [1]: Thrombomodulin, THBD (gene 7056)
Nature of the experiment: BSK_CASM3C_Thrombomodulin: BioMAP Diversity Plus: CASM3C Assay for Thrombomodulin Biomarker Activity (AID 2283051).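 Further: thrombomodulin protein level measured by ELISA 24 h after dosing.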 The note with it: primary human coronary artery smooth muscle cells; actives raise or lower the signal.

Read-out in experiment [2]: Tissue Factor, F3 (gene 2152)
Nature of the experiment: BSK_CASM3C_TissueFactor: BioMAP Diversity Plus: CASM3C Assay for Tissue Factor Biomarker Activity (AID 2283052).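 Further: cell surface tissue factor protein level read by ELISA.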 The note with it: primary human coronary artery smooth muscle cells; actives raise or lower the signal.

Read-out in experiment [3]: Interferon-gamma inducible Protein 10 (IP10), CXCL10 (gene 3627)
Nature of the experiment: BSK_hDFCGF_IP10: BioMAP Diversity Plus: hDFCGF Assay for Interferon-gamma inducible Protein 10 (IP10) Biomarker Activity (AID 2283053). The note with it: primary human foreskin fibroblasts; actives raise or lower the signal. The procedure, abridged:
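ELISA read-out of IP-10 (CXCL10) from primary human skin fibroblasts, 24 h after compound addition. Gain or loss of signal versus DMSO baseline, bidirectional curve fitting.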

Read-out in experiment [4]: Urokinase-type plasminogen activator receptor (uPAR), PLAUR (gene 5329)
Nature of the experiment: BSK_CASM3C_uPAR: BioMAP Diversity Plus: CASM3C Assay for Urokinase-type plasminogen activator receptor (uPAR) Biomarker Activity (AID 2283054).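 Further: cell-surface uPAR protein level quantified by ELISA.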 The note with it: primary human coronary artery smooth muscle cells; actives raise or lower the signal.

Read-out in experiment [5]: Vascular cell adhesion molecule 1 (VCAM1), VCAM1 (gene 7412)
Nature of the experiment: BSK_CASM3C_VCAM1: BioMAP Diversity Plus: CASM3C Assay for Vascular cell adhesion molecule 1 (VCAM1) Biomarker Activity (AID 2283055).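 Further: VCAM-1 protein level quantified by ELISA on the cells.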 The note with it: primary human coronary artery smooth muscle cells; actives raise or lower the signal.

Read-out in experiment [6]: Collagen III, COL3A1 (gene 1281)
Nature of the experiment: BSK_hDFCGF_CollagenIII: BioMAP Diversity Plus: hDFCGF Assay for Collagen III Biomarker Activity (AID 2283056). The note with it: primary human foreskin fibroblasts; actives raise or lower the signal. The procedure, abridged: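 Human foreskin primary fibroblasts were exposed to test chemicals for 24 h, after which collagen III was quantified by ELISA. Activity was fitted bidirectionally against DMSO as negative control and baseline.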

Read-out in experiment [7]: Epidermal growth factor receptor (EGFR), EGFR (gene 1956)
Nature of the experiment: BSK_hDFCGF_EGFR: BioMAP Diversity Plus: hDFCGF Assay for Epidermal growth factor receptor (EGFR) Biomarker Activity (AID 2283057). The note with it: primary human foreskin fibroblasts; actives raise or lower the signal. The procedure, abridged: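 ELISA readout of EGFR on human dermal fibroblasts (primary foreskin cells), 24 h post-dosing; bidirectional curve fit vs DMSO baseline, gain or loss of signal scored.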

Read-out in experiment [8]: Interleukin-8 (IL8), CXCL8 (gene 3576)
Nature of the experiment: BSK_hDFCGF_IL8: BioMAP Diversity Plus: hDFCGF Assay for Interleukin-8 (IL8) Biomarker Activity (AID 2283058). The note with it: primary human foreskin fibroblasts; actives raise or lower the signal. The procedure, abridged:
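hDFCGF human dermal fibroblasts; 24 h chemical exposure; IL-8 by ELISA; bidirectional curve fit vs DMSO baseline; gain or loss of signal scored.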

Experiment [9] in a line: BSK_hDFCGF_Proliferation: Cell Proliferation Assessment in the BioMAP Diversity Plus: hDFCGF Assay (AID 2283059).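 Further: curves fitted for both rise and fall of signal versus DMSO baseline.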 The note with it: primary human foreskin fibroblasts. In a few lines:
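Sub-confluent human foreskin fibroblast cultures receive test chemical […]. Relative cell number is quantified by sulforhodamine B staining (0.1%, after 10% TCA fixation) at 560 nm, with bidirectional fitting referenced to DMSO.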

Read-out in experiment [10]: Macrophage colony-stimulating factor (MCSF), CSF1 (gene 1435)
Nature of the experiment: BSK_hDFCGF_MCSF: BioMAP Diversity Plus: hDFCGF Assay for Macrophage colony-stimulating factor (MCSF) Biomarker Activity (AID 2283060). The note with it: primary human foreskin fibroblasts; actives raise or lower the signal. The procedure, abridged: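 Human foreskin primary fibroblasts were treated with test chemical for 24 h, and M-CSF was then measured by ELISA. Data were fitted bidirectionally against DMSO as the negative control and activity baseline.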

A short description of experiment [11]: BSK_hDFCGF_SRB: Viability Assessment in the BioMAP Diversity Plus: hDFCGF Assay (AID 2283061).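 Further: cells exposed to compound for 24 h before the read.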 The note with it: primary human foreskin fibroblasts. The procedure, abridged: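 Human foreskin primary fibroblasts were treated with compound and assessed 24 h after dosing. Total protein was measured by sulforhodamine B staining (0.1% SRB after 10% TCA fixation, 560 nm read) as a cytotoxicity marker, with bidirectional fitting against DMSO baseline.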

Read-out in experiment [12]: TIMP metallopeptidase inhibitor 1 (TIMP1), TIMP1 (gene 7076)
Nature of the experiment: BSK_hDFCGF_TIMP1: BioMAP Diversity Plus: hDFCGF Assay for TIMP metallopeptidase inhibitor 1 (TIMP1) Biomarker Activity (AID 2283062). The note with it: primary human foreskin fibroblasts; actives raise or lower the signal. In a few lines:
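Primary human foreskin fibroblasts in the hDFCGF system were dosed with compound for 24 h, then TIMP-1 was measured by ELISA. Activity was fitted bidirectionally relative to DMSO control; parallel SRB staining assessed cytotoxicity.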

Read-out in experiment [13]: Vascular cell adhesion molecule 1 (VCAM1), VCAM1 (gene 7412)
Nature of the experiment: BSK_hDFCGF_VCAM1: BioMAP Diversity Plus: hDFCGF Assay for Vascular cell adhesion molecule 1 (VCAM1) Biomarker Activity (AID 2283065).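 On AC50: VCAM-1 protein level quantified by ELISA after 24 h chemical exposure.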 The note with it: primary human foreskin fibroblasts; actives raise or lower the signal. In a few lines:
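Primary human foreskin fibroblasts (hDFCGF system) were dosed with chemical and VCAM-1 was measured by ELISA 24 h later. Bidirectional curve fitting used DMSO as negative control and activity baseline.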

Read-out in experiment [14]: Plasminogen activator inhibitor-1 (PAI1), SERPINE1 (gene 5054)
Nature of the experiment: BSK_hDFCGF_PAI1: BioMAP Diversity Plus: hDFCGF Assay for Plasminogen activator inhibitor-1 (PAI1) Biomarker Activity (AID 2283066). The note with it: primary human foreskin fibroblasts; actives raise or lower the signal. The procedure, abridged: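 ELISA readout of PAI-1 from primary human skin fibroblast cultures, 24 h after compound addition. Gain or loss of signal was fitted bidirectionally against DMSO baseline.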

Read-out in experiment [15]: Intercellular Adhesion Molecule 1 (ICAM1), ICAM1 (gene 3383)
Nature of the experiment: BSK_KF3CT_ICAM1: BioMAP Diversity Plus: KF3CT Assay for Intercellular Adhesion Molecule 1 (ICAM1) Biomarker Activity (AID 2283067). The note with it: primary human keratinocytes with fibroblasts; actives raise or lower the signal. The procedure, abridged: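 Human keratinocyte plus foreskin fibroblast primary co-culture was exposed to chemical for 24 h. ICAM-1 was then quantified by ELISA, and the data were fit bidirectionally against DMSO as the negative control and baseline.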

Read-out in experiment [16]: Interferon-gamma inducible Protein 10 (IP10), CXCL10 (gene 3627)
Nature of the experiment: BSK_KF3CT_IP10: BioMAP Diversity Plus: KF3CT Assay for Interferon-gamma inducible Protein 10 (IP10) Biomarker Activity (AID 2283068). The note with it: primary human keratinocytes with fibroblasts; actives raise or lower the signal. The procedure, abridged: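 ELISA read-out of IP-10 after 24 h chemical dosing of human skin primary co-culture (keratinocytes, foreskin fibroblasts). Gain or loss of signal relative to DMSO, bidirectional curve fit.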

A short description of experiment [17]: BSK_KF3CT_SRB: Viability Assessment in the BioMAP Diversity Plus: KF3CT Assay (AID 2283069). The note with it: primary human keratinocytes with fibroblasts. In a few lines:
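Cytotoxicity was gauged by SRB staining (0.1% SRB, 10% TCA fixation, 560 nm) of parallel cultures at 24 h. The cells were primary human skin keratinocytes co-cultured with fibroblasts, and activity was fitted in both directions against DMSO.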

Read-out in experiment [18]: Interleukin-1 alpha (IL1a), IL1A (gene 3552)
Nature of the experiment: BSK_KF3CT_IL1a: BioMAP Diversity Plus: KF3CT Assay for Interleukin-1 alpha (IL1a) Biomarker Activity (AID 2283070). The note with it: primary human keratinocytes with fibroblasts; actives raise or lower the signal. In a few lines: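 IL-1a was detected by ELISA 24 h after chemical treatment of a co-culture of human skin keratinocytes and foreskin fibroblasts. Gain or loss of signal was fitted against the DMSO baseline.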

Read-out in experiment [19]: Monokine induced gamma interferon (MIG), CXCL9 (gene 4283)
Nature of the experiment: BSK_hDFCGF_MIG: BioMAP Diversity Plus: hDFCGF Assay for Monokine induced gamma interferon (MIG) Biomarker Activity (AID 2283063). The note with it: primary human foreskin fibroblasts; actives raise or lower the signal. The procedure, abridged:
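ELISA read-out of MIG from primary human dermal fibroblasts 24 h post-dosing. Gain or loss of signal fitted bidirectionally, DMSO as baseline.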

Read-out in experiment [20]: Matrix Metallopeptidase 1 (MMP1), MMP1 (gene 4312)
Nature of the experiment: BSK_hDFCGF_MMP1: BioMAP Diversity Plus: hDFCGF Assay for Matrix Metallopeptidase 1 (MMP1) Biomarker Activity (AID 2283064). The note with it: primary human foreskin fibroblasts; actives raise or lower the signal. The procedure, abridged: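 MMP1 levels quantified by ELISA 24 h after dosing human dermal fibroblast cultures, with parallel SRB total-protein staining for overt cytotoxicity. Data fitted in both directions against DMSO baseline.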

Consider `CCCOCC(=Nc1ccc(Cl)cc1C(F)(F)F)n1ccnc1`, for which the half-maximal activity concentration (AC50) (usually the concentration at which the activity in the assay is half-maximal) in experiment [1] was 20.9 µM (active); in experiment [3], 31.1 µM (active); in [5], 20 µM (active); in experiment [6] it was 29.4 µM (active); in experiment [7] it was 33.8 µM (active); in experiment [8] it was 38.3 µM (active). The half-maximal activity concentration (AC50) in experiment [9] is 21.2 µM (active); in experiment [10], 24.3 µM (active); in [11], 30.4 µM (active); in [12], 32 µM (active); in experiment [13], 27.9 µM (active); in [14], 26.3 µM (active). The AC50 was 29.7 µM (active) in experiment [15], 29.1 µM (active) in experiment [16], 32.7 µM (active) in [17] and 36.4 µM (active) in experiment [18]. The outcome in [2] and in experiment [4] was inactive.
In the case of `Cc1ccn2nc(S(=O)(=O)Nc3c(F)cccc3F)nc2n1`, the outcome in experiment [1], in experiment [2], in experiment [3], in experiment [4], in experiment [5] and in [6] was inactive. The result in experiment [7], in [9], in experiment [10], in experiment [11], in experiment [12] and in experiment [19] was inactive. Besides, the outcome in [20], in experiment [13], in experiment [14], in [15], in experiment [16] and in experiment [17] was inactive. Further, the result in [18] was inactive.
With `CNc1cnn(-c2cccc(C(F)(F)F)c2)c(=O)c1Cl`, the outcome in experiment [1], in [2], in experiment [3], in experiment [4], in [5] and in [6] was inactive. In addition, the result in [7], in experiment [8], in experiment [9], in [10], in experiment [11] and in experiment [19] was inactive. Besides, the outcome in [13], in experiment [14], in [15], in [16], in [17] and in experiment [18] was inactive.
With `CCOP(=S)(OCC)Oc1cc(C)nc(C(C)C)n1`, the outcome in [1], in experiment [2], in [3], in experiment [4], in experiment [5] and in experiment [6] was inactive. The outcome in [7], in [8], in experiment [9], in [10], in [11] and in experiment [12] was inactive. Moreover, the outcome in experiment [19], in [20], in experiment [13], in [14], in [15] and in [16] was inactive. Also, the outcome in experiment [17] and in [18] was inactive.
In the case of `CCCSP(=O)(OCC)Oc1ccc(Br)cc1Cl` (stereo not drawn), the AC50 in [1] was 11.5 µM (active); in [3], 20 µM (active); in experiment [6] it was 20 µM (active); in experiment [9] it was 31.7 µM (active); in experiment [10], 17.4 µM (active); in experiment [13], 27.7 µM (active). Moreover, the half-maximal activity concentration (AC50) in experiment [17] was 22.7 µM (active). The result in experiment [2], in experiment [4], in experiment [5], in [7], in [8] and in experiment [11] was inactive. Moreover, the result in experiment [19], in experiment [14], in [15], in experiment [16] and in [18] was inactive.
On to `O=[N+]([O-])c1cc(C(F)(F)F)c(Cl)c([N+](=O)[O-])c1Nc1ncc(C(F)(F)F)cc1Cl`, for which the result in experiment [1], in experiment [2] and in [12] was inactive. The half-maximal activity concentration (AC50) in [2] was 5.69 µM (active); in experiment [3] it was 2.13 µM (active) and 7.1 µM (active); in [4], 3.29 µM (active) and 5.5 µM (active); in [5], 2.86 µM (active) and 7.2 µM (active); in experiment [6], 1.83 µM (active) and 11.7 µM (active); in [7], 1.92 µM (active) and 5.48 µM (active). The half-maximal activity concentration (AC50) in experiment [9] is 546 nM (active) and 1.8 µM (active); in [10], 1.17 µM (active) and 6.88 µM (active); in experiment [11], 810 nM (active) and 9.49 µM (active); in experiment [12] it was 1.12 µM (active); in [19], 1.32 µM (active) and 8.98 µM (active); in experiment [13], 954 nM (active) and 7.64 µM (active). The AC50 in [14] was 859 nM (active) and 9.54 µM (active); in [15], 1.15 µM (active) and 9.82 µM (active); in experiment [16], 7.9 µM (active); in experiment [17], 741 nM (active) and 5.95 µM (active); in experiment [18], 867 nM (active) and 6.33 µM (active).
